Sfp inh: inhibitors of Bacillus subtilis Sfp phosphopantetheinyl transferase; Q9F4F7; Biochemical Sfp PPTase activity, qHTS; Potency, µM, most hits filed as inhibitors; 3.5% of 310,000 active;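 further: the enzyme is Sfp with the accession as filed and its product quenches rhodamine fluorescence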
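Sfp 15 nM + cpd, 15 min RT; start w/ rhodamine-CoA 5 uM, BHQ-2-YbbR 12.5 uM (final); 50 mM Hepes pH 7.6, 10 mM MgCl2, 0.01% NP-40, 0.01% BSA; read 525/598 nm at 0 and 30 min.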
JMJD2A Tudor: blocks the human JMJD2A Tudor domain | AlphaScreen JMJD2A-Tudor / H3K4me3 peptide binding | Potency, µM (titrated, usually from 114 µM), hits mostly inhibitors | 4.4% of 390,000 active | AID 504339; further: nearly all actives have a fitted effect of over 50% in size
Target sequence (O75164 whole entry, looked up, the tested form may be a part): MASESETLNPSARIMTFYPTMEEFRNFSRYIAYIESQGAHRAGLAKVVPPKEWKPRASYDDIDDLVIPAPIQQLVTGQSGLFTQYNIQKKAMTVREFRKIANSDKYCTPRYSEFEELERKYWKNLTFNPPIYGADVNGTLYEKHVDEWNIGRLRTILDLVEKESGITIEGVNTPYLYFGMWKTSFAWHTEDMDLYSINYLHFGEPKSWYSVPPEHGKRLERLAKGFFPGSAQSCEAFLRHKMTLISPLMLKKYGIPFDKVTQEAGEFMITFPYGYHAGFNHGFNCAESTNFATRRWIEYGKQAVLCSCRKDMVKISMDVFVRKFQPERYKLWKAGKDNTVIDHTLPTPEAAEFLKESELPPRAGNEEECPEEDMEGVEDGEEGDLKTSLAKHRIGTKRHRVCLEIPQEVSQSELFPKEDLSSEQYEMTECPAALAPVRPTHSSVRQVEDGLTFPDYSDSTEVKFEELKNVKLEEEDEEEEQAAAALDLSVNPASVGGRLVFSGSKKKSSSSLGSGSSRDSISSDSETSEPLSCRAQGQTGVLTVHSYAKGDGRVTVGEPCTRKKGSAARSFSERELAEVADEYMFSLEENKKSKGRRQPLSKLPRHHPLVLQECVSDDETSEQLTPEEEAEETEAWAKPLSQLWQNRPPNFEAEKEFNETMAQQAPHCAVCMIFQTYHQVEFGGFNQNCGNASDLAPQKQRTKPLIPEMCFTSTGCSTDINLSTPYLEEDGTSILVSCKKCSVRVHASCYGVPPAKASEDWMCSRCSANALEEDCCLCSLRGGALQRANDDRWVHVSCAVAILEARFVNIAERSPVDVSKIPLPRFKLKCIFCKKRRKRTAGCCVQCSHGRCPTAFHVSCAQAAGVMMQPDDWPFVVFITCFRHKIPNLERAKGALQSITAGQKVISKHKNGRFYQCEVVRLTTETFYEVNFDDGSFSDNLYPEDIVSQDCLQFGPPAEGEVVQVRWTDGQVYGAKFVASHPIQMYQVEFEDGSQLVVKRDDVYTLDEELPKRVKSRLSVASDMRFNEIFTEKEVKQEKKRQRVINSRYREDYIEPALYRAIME
G9a inh: blocks human histone lysine methyltransferase G9a; G9a H3K9 monomethylation, AlphaScreen, 2 h; Potency, µM (top dose mostly 102 µM), actives largely listed as inhibitors; 8.8% of 350,000 active; AID 504332; further: nearly all actives have a fitted effect of over 75% in size
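Chemiluminescent proximity detection of H3K9 monomethylation, read after 10 min bead incubation in the dark. Reaction: 20 nM G9a, 500 nM biotin-H3K9 peptide, 20 uM SAM cofactor, 2 h, room temperature, following 15 min enzyme-compound preincubation.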
BAZ2B inh: inhibitors of human BAZ2B bromodomain; Potency, µM (top dose mostly 114 µM), hits mostly inhibitors; Q9UIF8; AlphaScreen BAZ2B-H3K14Ac peptide displacement; 4.4% of 360,000 active; further: nearly all actives have a fitted effect of over 60% in size
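BAZ2B 50 nM plus b-H3(5-23)K14Ac 50 nM, PBS pH 7.4/0.01% Tween-20, 30 min RT; compound added (max 110 uM), 30 min RT; streptavidin donor/Ni-chelate acceptor beads 10 ug/mL final, 20 min dark; AlphaScreen read.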
PLK1 PBD inh: PLK1 (human) polo-box domain binding inhibition; Plk1 PBD binding of FITC phosphopeptide, fluorescence polarization; P53350; Potency, µM, usual class: inhibitors; 2.8% of 360,000 active; further: series mostly up to about 57 µM; nearly all actives have a fitted effect of over 65% in size
HP1b chromo inh: blocks HP1-beta chromodomain binding to methylated histone tails; P83916; AlphaScreen HP1-beta / biotin-H3K9me3 peptide binding; Potency, µM (titrated, usually from 114 µM), usual class: inhibitors; 0.56% of 390,000 active; further: nearly all actives have a fitted effect of over 70% in size
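Compound inhibition of the preformed complex between 50 nM HP1-beta and 50 nM biotinylated H3K9me3 peptide was read by AlphaScreen. Buffer was PBS pH 7.4 with 0.01% Tween-20. Incubations ran 30 min at room temperature, with 10 ug/mL donor/acceptor beads.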
A number is an active result; n = inactive; u = inconclusive; x = no result shown; ! = not confirmed by another sample; [ ] = remark or other dose. This is a sample that favours compounds with a hit; in the whole collection about 12% have one here. The call rests on the fitted dose curve; in most records, active means well fitted curve in the direction sought with a large enough effect; inconclusive means small, poorly fitted or top-dose-only effect, or another doubt; inactive means no such curve, though single readings can be large; an effect the other way counts as inactive or inconclusive.

SMILES	Sfp inh	JMJD2A Tudor	G9a inh	BAZ2B inh	PLK1 PBD inh	HP1b chromo inh
Cc1cc(Cl)c(OCCOCCN2CCC(C)CC2)c(Br)c1	n	7.94µM	u	u	n	n
Cc1cc(C)c(S(=O)(=O)N2CCCOC2CNC(=O)C(=O)NCc2ccco2)c(C)c1 (stereo unspecified)	n	n	n	n	n	n
Cc1ccc(-c2cc(-c3ccccc3)[nH]c(=S)c2C#N)cc1	n	n	n	n	u	n
C/C(=N\N1CCN(c2ccc(Cl)cc2)CC1)c1cccc([N+](=O)[O-])c1	n	u	22.4µM	u	n	n
O=C(Cn1cc(S(=O)(=O)c2ccccc2)c(=O)c2cc(Cl)ccc21)Nc1ccc2c(c1)OCO2	x	n	n	n	x	n
Cc1ccc(C(=O)N2CCN(c3cc4c(cc3[N+](=O)[O-])n(C)c(=O)n4C)CC2)cc1	n	n	n	50µM	n	n
CC[C@@]12C(=O)N(c3cccc(Cl)c3)C(=O)N1[C@H](c1ccc(Br)cc1)[C@@H]1C(=O)N(C(C)(C)C)C(=O)[C@@H]12	x	79µM	n[2.33 µM]	n	n	n
CC1CCC(C(C)C)C(P(=O)(c2ccccc2)c2ccccc2)C1 (stereo unspecified)	n	x	x	x	x	x
N=C1/C(=C/c2cccn2Cc2ccc(Cl)cc2)C(=O)N=C2SC=CN12	40µM	n	n	u	n	n
CC(CNc1ccccc1O)C(=O)O (stereo unspecified)	50µM	3.2µM	16µM	50µM	u	50µM
COc1ccc(Oc2ncc3nc(C)c(=O)n(C[C@H]4CCCO4)c3n2)cc1	n	x	n[0.501 µM]	x	x	x
CN(C)CCNC(=O)c1ccc(Cn2c(=O)c3cccn3c3cccnc32)cc1	x	n	n	n	x	n
C[C@@H]1CN([C@@H](C)CO)S(=O)(=O)c2ccc(Br)cc2O[C@H]1CN(C)Cc1ccccn1	x	x	x	x	n	x
CCSc1nsc(SCC)c1C(N)=O	n	n	u	n	n	n
COC(=O)c1cc(CNC(=O)c2ccccc2OCc2c(C)noc2C)ccc1OC	n	n	n	n	n	n
NC(=O)c1ccccc1NC(=O)/C=C/c1c(Cl)cccc1Cl	n	n	n	n	n	n
Cc1cc(-c2csc(NCc3ccccc3)n2)c(C)n1C	u	44.7µM	8.91µM	39.8µM	n	n
Cc1ccccc1CN1C[C@@H]2C[C@@H](c3cnc(N4CCOCC4)s3)N3CCC[C@@]23C1=O	50µM	n	35µM	n	n	n
CC(C)NCC(=O)Nc1c2c(nc3ccccc13)CCC2	u	22.4µM	17.8µM	50.1µM	n	n
CCOC(=O)c1c(C)nn(-c2ccc(NC(=O)c3cccs3)cc2)c1C	n	n	n[12.7 µM]	n	n	n
CSc1nc(=S)n(-c2cc(C)ccc2C)c(C)c1C(C)=O	n	n	n[0.501 µM]	u	n	n
CCCOC(=O)c1ccccc1	n	x	n	x	x	x
Cc1nnc(SCC2=C(C(=O)O)N3C(=O)C(NC(=O)COc4ccccc4)C3SC2)s1 (stereo unspecified)	x	u	n[0.501 µM]	u	18.9µM	u
CCOC(=O)C(NCc1ccccn1)(NC(=O)c1cccnc1)C(F)(F)F (stereo unspecified)	u	63µM	n[12.7 µM]	56µM	n	n
CNc1nc(NN)nc(Nc2ccccc2)n1	n	25µM	n[0.501 µM]	28µM	n	n
SMILES	Sfp inh	JMJD2A Tudor	G9a inh	BAZ2B inh	PLK1 PBD inh	HP1b chromo inh
COc1ccc(/C=C2\Oc3ccccc3C2=O)cc1	x	n	x	x	n	n
COc1cc(OC)c(OC)cc1CN1CCN(Cc2cccc(F)c2)CC1	n	56µM	u	n	n	n
CNc1ccc(N=Nc2cccc3ncccc23)cc1	x	14µM	x	x	n	40µM
O=C(NCC1COc2ccccc2O1)c1cccc(S(=O)(=O)N2CCCCC2)c1 (stereo unspecified)	x	n	n[12.7 µM]	n	n	n
COc1cccc(C2c3c(ncn(-c4cccc(C#N)c4)c3=N)Oc3ccc4ccccc4c32)c1 (stereo unspecified)	x	79.4µM	x	x	x	x
O=C1CCCC=C1[C@@H](O)C1CCCCC1	n	x	x	x	x	x
O=[N+]([O-])c1ccc(-c2cc(-c3ccc(Cl)cc3)n[nH]2)cc1	n	u	25µM	n	3µM	n
CCC1CCc2c(sc(NC(=O)c3ccco3)c2C(N)=O)C1 (stereo unspecified)	n	u	n	n	n	n
CC(C)C[C@H](NC(=O)c1nc[nH]c1C(=O)NC1CCNCC1)C(=O)OC(C)(C)C	x	u	u	79µM	n	n
Cc1cc(F)ccc1C(O)c1ncc(-c2ccccc2C(F)(F)F)[nH]1 (stereo unspecified)	x	x	x	x	n	x
CCOC(=O)c1c(NC(=O)COc2cccc(C(F)(F)F)c2)sc2c1CCCCC2	x	n	5.6µM	n	x	n
Cc1cc(C)c2c(c1)NC(C(=O)O)C1CC=CC21 (stereo unspecified)	89µM	13µM	x	11µM	3µM	20µM
CCOC(=O)[C@@H]1[C@H]2COc3ccccc3[C@H]2N2C(=O)N(c3ccc(Cl)cc3)C(=O)[C@]12C	n	n	n	n	n	n
COc1ccccc1CN1CN(S(=O)(=O)c2ccccc2)c2nc3ccccc3nc21	n	n[11.4 µM]	32µM	n	u	n
CCn1c(=O)cc(OCC(=O)N(C)c2ccc(OC)cc2)c2ccccc21	x	n	n	89.1µM	x	n
C[C@@H](CCc1ccc(O)cc1)NCCc1ccc(O)c(O)c1	56µM!	x	n[21.5 µM]	x	x	x
COc1ccc(N2CCN(C(=O)CN3C(=O)NC4(CCCc5ccccc54)C3=O)CC2)cc1 (stereo unspecified)	x	n	39.8µM	n	n	n
Cc1ccc(C(=O)/C=C/c2ccc3c(c2)OCCO3)c(O)c1	n	31.6µM	39.8µM	u	n	u
O=C1c2ccccc2C(Nc2ccc3c(c2)OCCO3)N1c1ccc(Cl)cn1 (stereo unspecified)	n	u	44.7µM	39.8µM	n	u
COc1ccccc1N1CCN(/N=C/c2cccc(OC)c2O)CC1	n	u	n	u	n	n
CCOc1cccc(/C=N/NS(=O)(=O)c2ccc(C)c([N+](=O)[O-])c2)c1O	56µM	n	u	x	30µM	n
Cn1c(SCc2cccc(Br)c2)nc2c1c(=O)[nH]c(=O)n2C	n	n	n	n	n	n
O=C(NN=Cc1cc(Cl)ccc1[N+](=O)[O-])c1cccc2ccccc12	x	n	x	x	n	n
O=Cc1cn(CC(=O)N2CCCCCC2)c2ccccc12	n	n	n	n	n	n
S=c1nc(-c2ccc(Cl)cc2)[nH][nH]1	45µM	u	0.56µM	n	38µM	u
O=C(Nc1cccc(F)c1)N1CCCC2(CCN(S(=O)(=O)c3ccccc3)CC2)C1	n	x	n[12.7 µM]	x	x	x
CN(CC(=O)Nc1ccc(Cl)c(C(F)(F)F)c1)C(=O)/C=C/c1ccco1	n	n	n	n	n	n
CC(C)Cn1c(N)c(C=O)c(=O)[nH]c1=O	n	n	n	x	n	n
Fc1ccc(-[n+]2nc(Nc3ccccc3)sc2-c2c3ccccc3cc3ccccc23)cc1	45µM	16µM	11µM	5µM	n	u

Screens deposited in PubChem BioAssay by National Center for Advancing Translational Sciences (NCATS).
